Test results reported in PubChem BioAssay (NCI).
This is part of a sample that, as a whole, favours compounds with a hit. Of some 79,000 tested, about 15% had one in any assay. Values without a mark were called inactive. Active and inactive are the calls of the source. Rule as the data show it: active = growth inhibition above about 70%; inactive = the rest.

Key:
[1] = NCI Yeast Anticancer Drug Screen. Data for the rad52 strain (AID 147);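 also: 0% = growth of vehicle-treated control cultures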; conditions: S. cerevisiae rad52 mutant growth inhibition, stronger effect = higher value
In short: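 Yeast strain carrying a DNA damage repair alteration was exposed to test compounds. Growth inhibition was measured relative to vehicle-treated controls.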

[2] = NCI Yeast Anticancer Drug Screen. Data for the wt1 strain (AID 149);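 also: 0% = growth of vehicle-treated wt1 cultures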; conditions: S. cerevisiae wt1 strain (SPY 50644) growth inhibition, stronger effect = higher value
In short: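 The wt1 strain was treated with compounds, and growth was compared with vehicle-treated cultures to give inhibition.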

[3] = NCI Yeast Anticancer Drug Screen. Data for the rad50EPP+ strain (AID 151);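 also: 0% = growth of vehicle-treated control cultures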; conditions: S. cerevisiae rad50 mutant strain, stronger effect = higher value
In short: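 Yeast strain carrying rad50 alteration (rad50EPP+) exposed to compounds; growth inhibition measured relative to vehicle-treated controls.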

[4] = NCI Yeast Anticancer Drug Screen. Data for the mgt1 strain (AID 153); conditions: S. cerevisiae mgt1 mutant growth inhibition, stronger effect = higher value
In short: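 Yeast mgt1 strain (DNA repair/cell-cycle alteration panel) exposed to compounds; growth inhibition measured relative to vehicle-treated controls.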

[5] = NCI Yeast Anticancer Drug Screen. Data for the rad50 strain (AID 155);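 also: 0% = growth of vehicle-only cultures of the same strain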; conditions: S. cerevisiae rad50 strain growth inhibition, stronger effect = higher value
In short: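 Cells are treated with compound, grown, and their growth is then scored against vehicle-only cultures of the same repair-deficient yeast strain.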

[6] = NCI Yeast Anticancer Drug Screen. Data for the mec2-1 strain (AID 157); conditions: S. cerevisiae mec2-1 strain, stronger effect = higher value
In short: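 mec2-1 yeast strain, carrying an alteration in DNA damage repair or cell cycle control, was exposed to compounds; growth inhibition was measured relative to vehicle-treated controls.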

[7] = NCI Yeast Anticancer Drug Screen. Data for the rad14 strain (AID 159);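 also: 0% = growth of vehicle-treated control cultures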; conditions: S. cerevisiae rad14 strain growth inhibition, stronger effect = higher value
In short: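 Readout: yeast growth inhibition, referenced to vehicle-only cultures. Strain bears a defined alteration in DNA damage repair.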

[8] = NCI Yeast Anticancer Drug Screen. Data for the sgs1 mgt1 strain (AID 161);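 also: 0% = growth of cultures given vehicle only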; conditions: S. cerevisiae sgs1 mgt1 strain, stronger effect = higher value
In short: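 This yeast growth screen uses a strain with defined DNA-repair lesions; compound-treated growth is compared with vehicle-treated growth.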

[9] = NCI Yeast Anticancer Drug Screen. Data for the cln2 rad14 strain (AID 165);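 also: 0% = growth equal to vehicle treated cultures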; conditions: S. cerevisiae cln2 rad14 strain, stronger effect = higher value
In short: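 Yeast carrying cln2 and rad14 alterations (cell cycle control and DNA damage repair) were exposed to compounds. Growth inhibition was measured against vehicle-treated controls.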

[10] = NCI Yeast Anticancer Drug Screen. Data for the bub3 strain (AID 167); conditions: S. cerevisiae bub3 mutant strain, stronger effect = higher value
In short: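 Part of a panel of yeast mutants defective in DNA damage repair or cell cycle regulation. Each strain is grown with compound, and inhibition is calculated relative to solvent-treated cultures.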

[11] = NCI Yeast Anticancer Drug Screen. Data for the mlh1 strain (AID 171);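 also: 0% = growth of vehicle-treated control cultures of the same strain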; conditions: S. cerevisiae mlh1 strain growth inhibition, stronger effect = higher value
In short: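 Yeast carrying a defined genetic alteration in DNA damage repair or cell cycle control were exposed to test compounds. Growth inhibition was measured relative to vehicle-treated controls.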

[12] = NCI Yeast Anticancer Drug Screen. Data for the sgs1 strain (AID 173);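 also: 0% = growth of vehicle-only control cultures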; conditions: S. cerevisiae sgs1 mutant, stronger effect = higher value
In short: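 Yeast mutant strains carrying defined defects in DNA damage repair or cell cycle control were exposed to test compounds. Growth inhibition was scored against vehicle-treated controls.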

[13] = NCI Yeast Anticancer Drug Screen. Data for the mlh1 rad18 strain (AID 175); conditions: S. cerevisiae mlh1 rad18 strain growth inhibition, stronger effect = higher value
In short: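 Growth inhibition of the yeast strain was measured after compound exposure and expressed relative to vehicle-treated controls. The strain carries defined defects in DNA damage repair.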

[14] = NCI Yeast Anticancer Drug Screen. Data for the rad18 strain (AID 177); conditions: S. cerevisiae rad18 mutant growth inhibition, stronger effect = higher value
In short: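 Yeast carrying a defined DNA damage repair alteration were exposed to compounds. Growth inhibition was expressed relative to vehicle-treated controls.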

[15] = NCI Yeast Anticancer Drug Screen. Data for the CLN2oe strain (AID 163);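 also: 0% = growth of vehicle-only control cultures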; conditions: S. cerevisiae CLN2oe strain, stronger effect = higher value
In short: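 Yeast cells carrying a defined cell-cycle control alteration were exposed to test compounds. Growth inhibition was scored against vehicle-treated control cultures.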

[16] = NCI Yeast Anticancer Drug Screen. Data for the wt2 strain (AID 169);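 also: 0% = growth of vehicle-treated yeast cultures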; conditions: S. cerevisiae wt2 strain growth inhibition, stronger effect = higher value
In short: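 Yeast cells were exposed to test compounds, and growth inhibition was measured relative to vehicle-treated controls.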

[17] = at 5.0 µM (retest, dose inferred, filed as 0.5)
[18] = at 50.0 µM (retest, dose inferred, filed as 5.0)

Compound `CCCC(=O)Oc1ccc(/C=N/NC(N)=S)nc1` has a growth inhibition ([1]; at 1.2 µM) of 5%, a growth inhibition ([1]; at 3.7 µM) of -9% and a growth inhibition ([1]; at 11.0 µM) of -1%. The growth inhibition ([1]; at 33.0 µM) was 8%, the growth inhibition ([1]; at 100.0 µM) was 4% and the growth inhibition ([2]; at 1.2 µM) was 1%. It also gave a growth inhibition ([2]; at 3.7 µM) of -19%, a growth inhibition ([2]; at 11.0 µM) of 1% and a growth inhibition ([2]; at 33.0 µM) of -19%. The growth inhibition ([2]; at 100.0 µM) was -24%, the growth inhibition ([3]; at 1.2 µM) was -3% and the growth inhibition ([3]; at 3.7 µM) was 7%. The growth inhibition ([3]; at 11.0 µM) was 0%, the growth inhibition ([3]; at 33.0 µM) was -11% and the growth inhibition ([3]; at 100.0 µM) was -9%. For the same compound, the growth inhibition ([4]; at 1.2 µM) was -1%, the growth inhibition ([4]; at 3.7 µM) was -5% and the growth inhibition ([4]; at 11.0 µM) was -2%. The growth inhibition ([4]; at 33.0 µM) was -6%, the growth inhibition ([4]; at 100.0 µM) was -14% and the growth inhibition ([5]; at 1.2 µM) was -9%. The growth inhibition ([5]; at 3.7 µM) was -16%, the growth inhibition [5, 17] was -3% and the growth inhibition ([5]; at 11.0 µM) was -17%. The growth inhibition ([5]; at 33.0 µM) was -7%, the growth inhibition [5, 18] was 14% and the growth inhibition ([5]; at 50.0 µM) was 15%. The growth inhibition ([5]; at 100.0 µM) was 4%, the growth inhibition ([6]; at 1.2 µM) was -3% and the growth inhibition ([6]; at 3.7 µM) was -2%. For the same compound, the growth inhibition [6, 17] was -2%, the growth inhibition ([6]; at 11.0 µM) was -4% and the growth inhibition ([6]; at 33.0 µM) was -2%. For the same compound, the growth inhibition [6, 18] was 89% (active), the growth inhibition ([6]; at 50.0 µM) was 75.2% (active) and the growth inhibition ([6]; at 100.0 µM) was 42%. The growth inhibition ([7]; at 1.2 µM) was 2%, the growth inhibition ([7]; at 3.7 µM) was 2% and the growth inhibition ([7]; at 11.0 µM) was -17%. For the same compound, the growth inhibition ([7]; at 33.0 µM) was -19%, the growth inhibition ([7]; at 100.0 µM) was -21% and the growth inhibition [8, 17] was -1%. The growth inhibition [8, 18] was 25%, the growth inhibition ([8]; at 50.0 µM) was 28.4% and the growth inhibition [9, 17] was -3%. It also gave a growth inhibition [9, 18] of 33%, a growth inhibition ([9]; at 50.0 µM) of 11.3% and a growth inhibition ([10]; at 1.2 µM) of -5%. For the same compound, the growth inhibition ([10]; at 3.7 µM) was -6%, the growth inhibition [10, 17] was -4% and the growth inhibition ([10]; at 11.0 µM) was -9%. For the same compound, the growth inhibition ([10]; at 33.0 µM) was -20%, the growth inhibition [10, 18] was -14% and the growth inhibition ([10]; at 50.0 µM) was 0.95%. It also gave a growth inhibition ([10]; at 100.0 µM) of -21%, a growth inhibition ([11]; at 1.2 µM) of -9% and a growth inhibition ([11]; at 3.7 µM) of -6%. It also gave a growth inhibition ([11]; at 11.0 µM) of -8%, a growth inhibition ([11]; at 33.0 µM) of -9% and a growth inhibition ([11]; at 100.0 µM) of -14%. For the same compound, the growth inhibition ([12]; at 1.2 µM) was -10%, the growth inhibition ([12]; at 3.7 µM) was -5% and the growth inhibition ([12]; at 11.0 µM) was -2%. It also gave a growth inhibition ([12]; at 33.0 µM) of -9%, a growth inhibition ([12]; at 100.0 µM) of -1% and a growth inhibition [13, 17] of -4%. The growth inhibition [13, 18] was 26%, the growth inhibition ([13]; at 50.0 µM) was 19.1% and the growth inhibition ([14]; at 1.2 µM) was -7%. The growth inhibition ([14]; at 3.7 µM) was 2%, the growth inhibition ([14]; at 11.0 µM) was -2% and the growth inhibition ([14]; at 33.0 µM) was -8%. The growth inhibition ([14]; at 100.0 µM) was -10%.
With `N#CC1=C(N)N(/N=C/c2ccccc2)C(c2ccccc2)C1(C#N)C#N` (stereo not drawn) the growth inhibition ([1]; at 1.2 µM) was 15%, the growth inhibition ([1]; at 3.7 µM) was 41% and the growth inhibition ([1]; at 11.0 µM) was 78% (active). The growth inhibition ([1]; at 33.0 µM) was 90% (active), the growth inhibition ([1]; at 100.0 µM) was 84% (active) and the growth inhibition ([2]; at 1.2 µM) was 12%. It also gave a growth inhibition ([2]; at 3.7 µM) of 12%, a growth inhibition ([2]; at 11.0 µM) of 10% and a growth inhibition ([2]; at 33.0 µM) of 55%. It also gave a growth inhibition ([2]; at 100.0 µM) of 58%, a growth inhibition ([3]; at 1.2 µM) of 20% and a growth inhibition ([3]; at 3.7 µM) of 14%. The growth inhibition ([3]; at 11.0 µM) was 8%, the growth inhibition ([3]; at 33.0 µM) was 23% and the growth inhibition ([3]; at 100.0 µM) was 5%. The growth inhibition ([4]; at 1.2 µM) was 8%, the growth inhibition ([4]; at 3.7 µM) was 33% and the growth inhibition ([4]; at 11.0 µM) was 84% (active). For the same compound, the growth inhibition ([4]; at 33.0 µM) was 96% (active), the growth inhibition ([4]; at 100.0 µM) was 95% (active) and the growth inhibition ([5]; at 1.2 µM) was 5%. The growth inhibition ([5]; at 3.7 µM) was 17%, the growth inhibition [5, 17] was 16% and the growth inhibition ([5]; at 11.0 µM) was 66%. The growth inhibition ([5]; at 33.0 µM) was 90% (active), the growth inhibition [5, 18] was 83% (active) and the growth inhibition ([5]; at 50.0 µM) was 39.9%. The growth inhibition ([5]; at 100.0 µM) was 87% (active), the growth inhibition ([6]; at 1.2 µM) was 9% and the growth inhibition ([6]; at 3.7 µM) was 31%. For the same compound, the growth inhibition [6, 17] was 4%, the growth inhibition ([6]; at 11.0 µM) was 72% (active) and the growth inhibition ([6]; at 33.0 µM) was 91% (active). For the same compound, the growth inhibition [6, 18] was 87% (active), the growth inhibition ([6]; at 50.0 µM) was 58.5% and the growth inhibition ([6]; at 100.0 µM) was 87% (active). It also gave a growth inhibition ([7]; at 1.2 µM) of 4%, a growth inhibition ([7]; at 3.7 µM) of 19% and a growth inhibition ([7]; at 11.0 µM) of 45%. For the same compound, the growth inhibition ([7]; at 33.0 µM) was 89% (active), the growth inhibition ([7]; at 100.0 µM) was 90% (active) and the growth inhibition ([15]; at 1.2 µM) was 25%. For the same compound, the growth inhibition ([15]; at 3.7 µM) was 40%, the growth inhibition ([15]; at 11.0 µM) was 64% and the growth inhibition ([15]; at 33.0 µM) was 88% (active). The growth inhibition ([15]; at 100.0 µM) was 93% (active), the growth inhibition [9, 17] was -4% and the growth inhibition [9, 18] was 46%. The growth inhibition ([9]; at 50.0 µM) was 45.7%, the growth inhibition ([10]; at 1.2 µM) was 9% and the growth inhibition ([10]; at 3.7 µM) was 21%. The growth inhibition [10, 17] was 13%, the growth inhibition ([10]; at 11.0 µM) was 77% (active) and the growth inhibition ([10]; at 33.0 µM) was 93% (active). For the same compound, the growth inhibition [10, 18] was 88% (active), the growth inhibition ([10]; at 50.0 µM) was 65.7% and the growth inhibition ([10]; at 100.0 µM) was 95% (active). For the same compound, the growth inhibition ([16]; at 1.2 µM) was -9%, the growth inhibition ([16]; at 3.7 µM) was 51% and the growth inhibition ([16]; at 11.0 µM) was 94% (active). The growth inhibition ([16]; at 33.0 µM) was 86% (active), the growth inhibition ([16]; at 100.0 µM) was 87% (active) and the growth inhibition ([11]; at 1.2 µM) was 13%. For the same compound, the growth inhibition ([11]; at 3.7 µM) was 27%, the growth inhibition ([11]; at 11.0 µM) was 79% (active) and the growth inhibition ([11]; at 33.0 µM) was 95% (active). For the same compound, the growth inhibition ([11]; at 100.0 µM) was 93% (active), the growth inhibition ([12]; at 1.2 µM) was 15% and the growth inhibition ([12]; at 3.7 µM) was 41%. For the same compound, the growth inhibition ([12]; at 11.0 µM) was 80% (active), the growth inhibition ([12]; at 33.0 µM) was 93% (active) and the growth inhibition ([12]; at 100.0 µM) was 95% (active). For the same compound, the growth inhibition [13, 17] was 14%, the growth inhibition [13, 18] was 89% (active) and the growth inhibition ([13]; at 50.0 µM) was 63.5%. For the same compound, the growth inhibition ([14]; at 1.2 µM) was 3%, the growth inhibition ([14]; at 3.7 µM) was 22% and the growth inhibition ([14]; at 11.0 µM) was 81% (active). For the same compound, the growth inhibition ([14]; at 33.0 µM) was 89% (active) and the growth inhibition ([14]; at 100.0 µM) was 89% (active).
